Experimental data taken from the supplement of paper PMC8975748.
Where a name gives a salt, the structure may show the parent alone.

Test system: Saccharomyces cerevisiae BY4741 SeMeCo community
Test: z-score of subpopulation abundance vs DMSO median, subpopulation auxotrophic for L; higher = larger share of this subpopulation than in DMSO controls
Conditions: 10 µM; 24 h; SM minimal medium; subpopulation (auxotrophy): L
Method: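 Fluorescent four-plasmid SeMeCo (self-establishing metabolically cooperating S. cerevisiae BY4741 community; plasmids pH-mRuby2, pL-mWasabi, pU-eCFP, pM-TagRFP657) was grown 24 h in minimal SM medium with each Selleck FDA-approved drug at 10 µM in 384-well plates. Cells were fixed and imaged by high-content confocal microscopy. For each auxotrophic subpopulation (and the prototroph), a z-score gives the deviation from the DMSO vehicle-control population median.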

Structure (SMILES)	z-score of subpopulation abundance
NCC(O)c1ccc(O)cc1 (racemic) [(+,-)-Octopamine HCl]	-0.17
CN(C)C(=O)Oc1ccc[n+](C)c1 [Pyridostigmine Bromide]	0.3
CN1c2ccccc2C(NCCCCCCC(=O)O)c2ccc(Cl)cc2S1(=O)=O (centres undefined) [Tianeptine sodium]	-0.37
CC[C@H]1CN2CC[C@]3(C(=O)Nc4ccccc43)[C@@H]2C[C@@H]1/C(=C\OC)C(=O)OC [Rhynchophylline]	-0.82
CCCCCCCCCCCCCCCC[n+]1ccccc1 [Cetylpyridinium Chloride]	-2.16
CC(C)(O)C(Cl)(Cl)Cl [Chlorobutanol]	0.36
C=C[C@H]1CN2CC[C@H]1C[C@H]2[C@H](O)c1ccnc2ccccc12 [Cinchonidine]	0.13
CN1[C@@H]2C[C@@H](OC(=O)[C@H](CO)c3ccccc3)C[C@H]1[C@@H]1O[C@@H]12 [Scopolamine HBr trihydrate]	-0.39
COc1ccc2c(c1)[C@]13CCCC[C@@H]1[C@H](C2)N(C)CC3 [Dextromethorphan hydrobromide hydrate]	0.57
CN(C)[C@@H]1C(=O)C(C(N)=O)=C(O)[C@@]2(O)C(=O)C3=C(O)c4c(O)cccc4[C@@](C)(O)[C@H]3[C@H](O)[C@@H]12 [Oxytetracycline Dihydrate]	-0.76
CN[C@@H]1[C@@H](O)[C@@H](O[C@@H]2[C@@H](O)[C@H](O[C@H]3O[C@H]([C@@H](C)O)[C@@H](O)[C@H](O)[C@H]3N)[C@@H](N)C[C@H]2N)OC[C@]1(C)O [Geneticin (G418 Sulfate)]	0.54
C=CN1CCCC1=O.II [Povidone iodine]	0.47
COc1ccc(C(CN(C)C)C2(O)CCCCC2)cc1 (centres undefined) [Venlafaxine]	-0.75
Nc1ccncc1 [4-Aminopyridine]	0.44
COc1cc2c(cc1OC)C1CC(=O)C(CC(C)C)CN1CC2 (centres undefined) [Tetrabenazine (Xenazine)]	1.69
COc1ccc2c3c([nH]c2c1)C(C)=NCC3 [Harmaline]	2.48
CC1(C)SC2C(N)C(=O)N2C1C(=O)O (centres undefined) [6-Aminopenicillanic acid]	-0.39

Structure (SMILES)	z-score of subpopulation abundance
CCC1=C[C@H]2CN3CCc4c([nH]c5ccccc45)[C@](C(=O)OC)(C2)[C@H]13 [Catharanthine]	-0.77
COc1ccc2[nH]cc(CCN)c2c1 [5-Methoxytryptamine]	0.52
C[C@@H]1CC[C@H]2[C@@H](C)C(=O)O[C@@H]3O[C@@]4(C)CC[C@@H]1[C@]32OO4 [Artemisinin]	-0.11
Oc1cccc2cccnc12 [8-Hydroxyquinoline]	-1.01
CN(C)[C@@H]1C(=O)C(C(N)=O)=C(O)[C@@]2(O)C(=O)C3=C(O)c4c(O)cccc4[C@@](C)(O)[C@H]3C[C@@H]12 [Tetracycline HCl]	-0.47
CCOC(=O)Nc1ccc(NCc2ccc(F)cc2)cc1N [Retigabine]	-0.58
CC[C@@H](C(N)=O)N1CCCC1=O [Levetiracetam]	0
C[C@H]1O[C@H](O[C@H]2[C@H](O)[C@@H](O)[C@@H](O)[C@H](O)[C@@H]2O)[C@@H](N)C[C@@H]1NC(=N)C(=O)O [Kasugamycin hydrochloride]	0.8
Cn1cc(C2=C(c3cn(C4CCN(Cc5ccccn5)CC4)c4ccccc34)C(=O)NC2=O)c2ccccc21	-1.15
C=CCN1C[C@H](C(=O)N(CCCN(C)C)C(=O)NCC)C[C@@H]2c3cccc4[nH]cc(c34)C[C@H]21 [Cabergoline]	0.36
CN(C)[C@@H]1C(=O)C(C(N)=O)=C(O)[C@@]2(O)C(=O)C3=C(O)c4c(O)ccc(Cl)c4[C@@](C)(O)[C@H]3C[C@@H]12 [Chlortetracycline HCl]	-0.76
O=c1cccc2n1C[C@@H]1CNC[C@H]2C1 [Cytisine]	0.2
O=C(O[C@H]1C[C@H]2CC[C@@H](C1)[N+]21CCCC1)C(O)(c1ccccc1)c1ccccc1 [Trospium chloride]	-0.17
O=[N+]([O-])C(Br)(CO)CO [Bronopol]	-0.82
N#Cc1nn(-c2c(Cl)cc(C(F)(F)F)cc2Cl)c(N)c1[S+]([O-])C(F)(F)F (centres undefined) [Fipronil]	-0.6
C=C(C)[C@H]1Cc2c(ccc3c2O[C@@H]2COc4cc(OC)c(OC)cc4[C@@H]2C3=O)O1 [Rotenone (Barbasco)]	0.46
NCCc1c[nH]c2ccc(O)cc12 [Serotonin HCl]	-1.08
